Experimental data reported in PubChem BioAssay (NCATS).
Values without a mark were called inactive. Records with an inconclusive call do not appear. Entries that show only a call come without a potency. Active and inactive are the calls of the source. Unless noted, calls come from the whole dose curve; as a rule, active = well fitted curve in the direction sought with a large enough effect; inconclusive = small, poorly fitted or top-dose-only effect, or another doubt; inactive = no such curve, though single readings can be large; an effect the other way counts as inactive or inconclusive.

Columns and labels:
[1] = Validation of Assay for Modulators of Lamin A Splicing (AID 1459; active = well fitted curve in the direction sought with a large enough effect in the signal ratio; the % refers to the signal ratio;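 note: cells exposed to compound for two days before reading; ratio rise marks activators and ratio drop marks inhibitors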)
How it was run: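 S3 HeLa stably expressing lamin A-EGFP splicing minigene and DsRed2, 600 cells/well in Opti-MEM with 2% FBS, treated 48 h at 37C; laser-scanning cytometry gives GFP/RFP total intensity ratio; ancitabine positive control, 0.5% DMSO vehicle.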

[2] = target: DNA repair nuclease/redox regulator APEX1 (Homo sapiens) (UniProt P27695); experiment: qHTS Validation Assay for Inhibitors of the Human Apurinic/apyrimidinic Endonuclease 1 (APE1) (AID 1705;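 note: TAMRA fluorescence gain over two minutes as APE1 cuts a quenched THF abasic duplex; series mostly up to about 57 µM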)
How it was run: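 Fluorogenic double-stranded THF abasic-site substrate (5'-TAMRA/3'-BHQ-2), 50 nM final. Enzyme preincubated with compound 15 min at room temperature, then substrate added. Kinetic fluorescence (ex 525/em 598 nm) read three times at 60 s intervals; activity taken as third-minus-first read difference.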

[3] = Counterscreen for APE1 Inhibitors: Fluorescent Dye Displacement Validation Assay (AID 1707)
How it was run: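 Assay buffer: Tris-HCl pH7.5 with 50mM NaCl, 2 mM MgCl2, 0.01% Tween-20. Dye 250 nM, duplex 50 nM final. Readout: decrease in ThO endpoint fluorescence, 480 nm excitation, 540 nm emission.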

[4] = qHTS for differential inhibitors of proliferation of Plasmodium falciparum line 3D7 (AID 1876); note: potency is the fitted concentration of half-maximal effect
[5] = qHTS for differential inhibitors of proliferation of Plasmodium falciparum line D10 (AID 1877);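 note: parasites grown with compound for 72 h before DNA staining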; note: potency is the fitted concentration of half-maximal effect
[6] = qHTS for differential inhibitors of proliferation of Plasmodium falciparum line Dd2 (AID 1882); conditions: Potency: Plasmodium falciparum Dd2 proliferation inhibition; note: nearly all actives have a fitted effect of over 65% in size; note: potency is the fitted concentration of half-maximal effect
How it was run: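 SYBR Green I DNA fluorescence read-out, ex 485/em 535 nm. Signals were normalized to 0.29 uM artemisinin and DMSO wells, then corrected using vehicle-only plates flanking each stack. Parasite growth ran 72 h in erythrocytes before lysis.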

[7] = qHTS for differential inhibitors of proliferation of Plasmodium falciparum line HB3 (AID 1886); conditions: Potency: Plasmodium falciparum HB3 proliferation inhibition;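 note: parasites grown with compound for 72 h before SYBR Green readout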; note: potency is the fitted concentration of half-maximal effect
[8] = target: Ferritin light chain (Equus caballus) (UniProt P02791); experiment: qHTS Validation Assay for Identification of Novel General Anesthetics (AID 2323); note: series mostly up to about 77 µM
How it was run: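 Horse-spleen apoferritin (10 uM) in PBS with 50% saturated 1-aminoanthracene; compounds pin-transferred, 10 min at room temperature. Fluorescence read at 380/535 nm, normalized to free 1-AMA and 1-AMA/apoferritin values; four-parameter Hill fit.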

[9] = target: ATP-dependent DNA helicase Q1 (Homo sapiens) (UniProt P46063); experiment: qHTS Validation Assay for Inhibitors of RecQ-Like Dna Helicase 1 (RECQ1) (AID 2353)
How it was run: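 50 nM RECQ1T1 preincubated 15 min with compound in Tris pH 8.0 buffer with MgCl2, DTT, Tween-20 and 2.5 ug/ml poly(dI-dC); started with 200 nM TAMRA/BHQ-2 forked duplex and 2 mM ATP. Unwinding read as fluorescence (525/598 nm), two reads 2 h apart.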

[10] = Validation screen for small molecules that induce DNA re-replication in MCF 10A normal breast cells (AID 463097); note: nearly all actives have a fitted effect of over 60% in size
How it was run: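 MCF 10A cells exposed to compound 48 hr at 37 C, 5% CO2, then Hoechst-stained 40 min. Laser-scanning imaging of nuclear DNA content (405 nm ex, 500-530 nm em); re-replication scored as rise in nuclei with elevated fluorescence intensity.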

[11] = Quantitative high throughput screen for delayed death inhibitors of the malarial parasite plastid, 96 hour incubation (AID 488745); note: nearly all actives have a fitted effect of over 70% in size; note: potency is the fitted concentration of half-maximal effect
How it was run: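 Growth of reporter-bearing P. falciparum in red cells is measured after 96 h with compound, covering two erythrocytic cycles. Luminescence from the integrated luciferase serves as the growth signal.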

[12] = Quantitative high throughput screen for delayed death inhibitors of the malarial parasite plastid, 48 hour incubation (AID 488752); note: nearly all actives have a fitted effect of over 65% in size; note: potency is the fitted concentration of half-maximal effect
How it was run: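 One parasite generation (48 h, 37 C, 5% CO2) of luciferase-reporter P. falciparum in erythrocytes is run with test compound; decreased luminescence indicates inhibited growth.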

[13] = target: M-phase phosphoprotein 8 (Homo sapiens) (UniProt Q99549); experiment: qHTS Validation Assay for Inhibitors for MPP8 Chromodomain Interactions with Methylated Histone Tails (AID 488949); note: nearly all actives have a fitted effect of over 55% in size; note: potency is the fitted concentration of half-maximal effect
How it was run: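 MPP8 (50 nM) was pre-bound to 50 nM biotinylated H3(1-18)K9me3 peptide in PBS pH 7.4 with 0.01% Tween-20. Compounds were then added for 30 min at room temperature, and complex disruption was read by AlphaScreen with streptavidin donor and nickel-chelate acceptor beads.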

[14] = target: Transient receptor potential cation channel subfamily V member 1 (Homo sapiens) (UniProt Q8NER1); experiment: HTS Assay for Compounds that Act as Enhancers of the Vanilloid Receptor 1 (AID 488979)
How it was run: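 Calcium influx kinetics via Fluo-8 (480/520 nm) in TRPV1-expressing cells, 2000/well cultured overnight at 35.5C. Compound-alone read 3 min (agonist phase), followed by EC20 capsaicin challenge for 2 min (enhancer phase).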

[15] = target: Thyrotropin receptor (Homo sapiens) (UniProt P16473); experiment: qHTS Assay for Antagonists of the Thyroid Stimulating Hormone Receptor (AID 488980); note: series mostly up to about 58 µM
How it was run: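 TSHR-transfected HEK293 cells (2000/well) in HEPES-buffered HBSS with 70 uM RO 20-1724 were stimulated with 4 nM TSH (EC80, final) in the presence of compound. cAMP was measured by HTRF competition after lysis and 30 min at RT.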

[16] = target: Thyrotropin-releasing hormone receptor (Homo sapiens) (UniProt P34981); experiment: qHTS for Small Molecule Agonists and Allosteric Enhancers of Human TRH Receptor: Validation Screen for Agonists (AID 493127;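 active = calcium activation more than 3 SD above the typical response in the agonist read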;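 note: intracellular calcium rise by fluo-8 fluorescence before TRH EC20 addition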); conditions: TRH receptor agonist cell assay; at 2 µM; hits give high values
How it was run: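 Gq-coupled calcium mobilization in TRHR cells after compound addition, monitored kinetically with fluo-8 dye on an FDSS reader.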

[17] = target: Galactokinase (Homo sapiens) (UniProt P51570); experiment: qHTS Validation Assay for Inhibitors of Human Galactokinase (GALK) (AID 493189)
How it was run: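 GALK (5 nM) with 35 uM ATP and 100 uM galactose in HEPES pH 8.0 with MgCl2, NaCl, DTT and BSA. Reaction ran 1 h at room temperature. Residual ATP read by Kinase-Glo Plus luminescence.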

[18] = target: Voltage-gated inwardly rectifying potassium channel KCNH2 (Homo sapiens) (UniProt Q12809); experiment: qHTS Assay for Small Molecule Inhibitors of the Human hERG Channel Activity (AID 588834);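 note: lower thallium flux fluorescence means stronger hERG block; nearly all actives have a fitted effect of over 50% in size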; note: potency is the fitted concentration of half-maximal effect
How it was run: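 U2OS cells BacMam-transduced with hERG, 2000 cells/well, compound ~10 min at 37 °C before stimulation buffer. FluxOR thallium flux fluorescence read kinetically on FDSS; decrease indicates block; AC50 from Hill fits.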

[19] = target: Endonuclease 4 (Escherichia coli (strain K12)) (UniProt P0A6C1); experiment: Counterscreen for APE1 Inhibitors: qHTS Validation Assay for Inhibitors of Endonuclease IV (AID 1708)
How it was run: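 Enzymatic AP-site incision assay using a double-stranded THF substrate labelled with TAMRA and BHQ-2; released fluorescence signals activity. Enzyme 2 nM, substrate 50 nM, 15 min compound preincubation.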

Sequence of DNA repair nuclease/redox regulator APEX1 (Homo sapiens) (P27695 whole entry, looked up): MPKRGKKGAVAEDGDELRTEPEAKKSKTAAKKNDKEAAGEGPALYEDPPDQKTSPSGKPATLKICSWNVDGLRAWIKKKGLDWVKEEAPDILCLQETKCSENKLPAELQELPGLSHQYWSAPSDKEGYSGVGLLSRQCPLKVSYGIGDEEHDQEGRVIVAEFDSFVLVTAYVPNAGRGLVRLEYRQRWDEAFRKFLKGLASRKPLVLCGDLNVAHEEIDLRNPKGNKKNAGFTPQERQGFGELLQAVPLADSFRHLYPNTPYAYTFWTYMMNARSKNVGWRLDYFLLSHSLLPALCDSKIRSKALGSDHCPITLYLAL
Sequence of Ferritin light chain (Equus caballus) (P02791 2-175 limits assumed): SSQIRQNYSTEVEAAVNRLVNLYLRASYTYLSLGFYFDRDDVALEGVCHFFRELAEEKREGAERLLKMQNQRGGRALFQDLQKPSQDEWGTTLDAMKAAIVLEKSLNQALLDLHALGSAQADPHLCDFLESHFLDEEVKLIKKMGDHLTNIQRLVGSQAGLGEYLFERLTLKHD
Sequence of Transient receptor potential cation channel subfamily V member 1 (Homo sapiens) (Q8NER1 whole entry, looked up): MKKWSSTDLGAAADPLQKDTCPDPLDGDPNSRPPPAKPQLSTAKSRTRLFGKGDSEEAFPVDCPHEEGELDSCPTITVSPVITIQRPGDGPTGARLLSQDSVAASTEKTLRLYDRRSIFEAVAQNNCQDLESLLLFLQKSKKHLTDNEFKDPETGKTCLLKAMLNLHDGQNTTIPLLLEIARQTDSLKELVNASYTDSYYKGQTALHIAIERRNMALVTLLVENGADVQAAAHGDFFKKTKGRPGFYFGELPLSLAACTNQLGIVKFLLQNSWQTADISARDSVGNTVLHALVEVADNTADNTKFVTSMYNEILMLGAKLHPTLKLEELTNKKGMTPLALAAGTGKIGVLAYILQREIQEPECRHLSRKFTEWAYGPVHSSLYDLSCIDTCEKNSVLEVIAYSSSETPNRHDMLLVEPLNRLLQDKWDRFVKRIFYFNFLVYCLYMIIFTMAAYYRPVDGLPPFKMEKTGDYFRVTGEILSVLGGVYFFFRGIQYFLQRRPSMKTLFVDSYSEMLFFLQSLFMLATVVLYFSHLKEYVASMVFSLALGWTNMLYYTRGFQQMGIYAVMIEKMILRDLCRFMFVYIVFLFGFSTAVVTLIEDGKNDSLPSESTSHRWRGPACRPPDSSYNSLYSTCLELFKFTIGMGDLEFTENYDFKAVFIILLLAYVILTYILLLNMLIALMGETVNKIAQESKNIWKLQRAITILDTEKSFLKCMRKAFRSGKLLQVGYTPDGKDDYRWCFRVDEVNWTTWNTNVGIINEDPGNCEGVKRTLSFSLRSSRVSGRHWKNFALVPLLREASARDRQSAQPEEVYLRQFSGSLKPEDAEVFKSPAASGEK
Sequence of Voltage-gated inwardly rectifying potassium channel KCNH2 (Homo sapiens) (Q12809 whole entry, looked up): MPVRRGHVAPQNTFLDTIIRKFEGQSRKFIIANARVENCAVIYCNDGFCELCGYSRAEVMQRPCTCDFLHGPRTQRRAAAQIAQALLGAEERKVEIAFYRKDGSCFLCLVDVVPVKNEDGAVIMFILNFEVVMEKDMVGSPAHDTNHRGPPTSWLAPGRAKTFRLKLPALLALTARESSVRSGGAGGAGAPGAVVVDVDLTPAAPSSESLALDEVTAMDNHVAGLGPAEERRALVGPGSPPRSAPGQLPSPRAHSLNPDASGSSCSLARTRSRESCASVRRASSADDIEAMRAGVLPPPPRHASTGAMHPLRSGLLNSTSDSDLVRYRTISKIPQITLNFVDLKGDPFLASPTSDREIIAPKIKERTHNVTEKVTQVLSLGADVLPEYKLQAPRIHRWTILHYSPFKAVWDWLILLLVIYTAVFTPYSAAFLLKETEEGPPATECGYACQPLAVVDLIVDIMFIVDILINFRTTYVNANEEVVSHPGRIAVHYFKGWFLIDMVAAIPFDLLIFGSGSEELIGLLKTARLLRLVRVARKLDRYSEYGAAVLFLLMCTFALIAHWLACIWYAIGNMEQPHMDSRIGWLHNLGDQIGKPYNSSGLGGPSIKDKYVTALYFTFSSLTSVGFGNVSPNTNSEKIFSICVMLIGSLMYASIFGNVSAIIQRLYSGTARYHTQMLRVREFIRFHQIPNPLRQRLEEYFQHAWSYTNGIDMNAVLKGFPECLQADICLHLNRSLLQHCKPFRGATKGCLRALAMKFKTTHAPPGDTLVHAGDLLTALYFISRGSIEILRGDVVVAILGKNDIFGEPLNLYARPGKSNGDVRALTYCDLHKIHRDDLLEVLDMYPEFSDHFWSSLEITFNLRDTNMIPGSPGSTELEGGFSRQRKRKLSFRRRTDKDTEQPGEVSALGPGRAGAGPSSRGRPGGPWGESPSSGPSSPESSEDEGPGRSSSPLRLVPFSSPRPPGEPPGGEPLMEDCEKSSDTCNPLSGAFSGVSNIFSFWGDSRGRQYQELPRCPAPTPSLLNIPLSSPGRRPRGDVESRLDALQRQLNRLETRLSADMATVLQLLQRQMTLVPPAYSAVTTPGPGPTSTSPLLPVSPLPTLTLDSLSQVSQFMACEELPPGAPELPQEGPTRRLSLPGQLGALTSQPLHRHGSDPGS
Sequence of M-phase phosphoprotein 8 (Homo sapiens) (Q99549 whole entry, looked up): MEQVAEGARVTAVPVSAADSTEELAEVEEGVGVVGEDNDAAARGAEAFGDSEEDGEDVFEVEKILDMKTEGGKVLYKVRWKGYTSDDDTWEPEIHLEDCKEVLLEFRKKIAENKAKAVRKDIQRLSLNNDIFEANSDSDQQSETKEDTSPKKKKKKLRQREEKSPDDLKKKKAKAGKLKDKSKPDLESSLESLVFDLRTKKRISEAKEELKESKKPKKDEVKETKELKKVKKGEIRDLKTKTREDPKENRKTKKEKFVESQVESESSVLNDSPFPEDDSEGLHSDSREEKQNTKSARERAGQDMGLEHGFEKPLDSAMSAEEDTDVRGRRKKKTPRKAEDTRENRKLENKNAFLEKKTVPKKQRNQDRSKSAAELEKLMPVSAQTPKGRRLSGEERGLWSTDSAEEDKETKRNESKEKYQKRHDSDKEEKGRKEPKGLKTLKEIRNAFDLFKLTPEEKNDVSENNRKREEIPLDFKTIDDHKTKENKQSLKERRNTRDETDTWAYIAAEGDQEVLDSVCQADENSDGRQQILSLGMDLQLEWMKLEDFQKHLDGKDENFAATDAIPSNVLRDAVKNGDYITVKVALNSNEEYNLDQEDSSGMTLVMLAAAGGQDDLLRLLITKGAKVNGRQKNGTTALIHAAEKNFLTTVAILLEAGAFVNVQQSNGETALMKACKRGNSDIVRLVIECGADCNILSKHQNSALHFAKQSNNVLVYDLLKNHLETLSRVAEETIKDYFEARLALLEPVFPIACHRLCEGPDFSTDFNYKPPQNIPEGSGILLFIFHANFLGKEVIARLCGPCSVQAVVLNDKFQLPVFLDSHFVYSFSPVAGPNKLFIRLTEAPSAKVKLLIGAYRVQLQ
Sequence of ATP-dependent DNA helicase Q1 (Homo sapiens) (P46063 whole entry, looked up): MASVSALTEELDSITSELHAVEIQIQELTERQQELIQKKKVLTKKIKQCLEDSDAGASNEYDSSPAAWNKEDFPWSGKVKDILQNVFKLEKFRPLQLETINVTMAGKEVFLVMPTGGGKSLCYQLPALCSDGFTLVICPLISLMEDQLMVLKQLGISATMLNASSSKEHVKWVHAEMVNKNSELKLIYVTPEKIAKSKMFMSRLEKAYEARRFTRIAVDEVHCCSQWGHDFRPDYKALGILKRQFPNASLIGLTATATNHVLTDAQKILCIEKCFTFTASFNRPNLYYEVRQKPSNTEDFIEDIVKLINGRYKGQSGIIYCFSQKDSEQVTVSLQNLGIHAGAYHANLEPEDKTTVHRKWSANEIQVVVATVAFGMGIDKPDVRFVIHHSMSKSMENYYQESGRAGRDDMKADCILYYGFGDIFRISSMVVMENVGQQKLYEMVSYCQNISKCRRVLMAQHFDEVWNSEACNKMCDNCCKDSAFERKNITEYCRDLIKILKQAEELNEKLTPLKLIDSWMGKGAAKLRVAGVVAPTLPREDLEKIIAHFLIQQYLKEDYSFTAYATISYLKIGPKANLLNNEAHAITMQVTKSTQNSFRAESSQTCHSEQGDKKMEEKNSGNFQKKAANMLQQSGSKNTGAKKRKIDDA
Sequence of Galactokinase (Homo sapiens) (P51570 whole entry, looked up): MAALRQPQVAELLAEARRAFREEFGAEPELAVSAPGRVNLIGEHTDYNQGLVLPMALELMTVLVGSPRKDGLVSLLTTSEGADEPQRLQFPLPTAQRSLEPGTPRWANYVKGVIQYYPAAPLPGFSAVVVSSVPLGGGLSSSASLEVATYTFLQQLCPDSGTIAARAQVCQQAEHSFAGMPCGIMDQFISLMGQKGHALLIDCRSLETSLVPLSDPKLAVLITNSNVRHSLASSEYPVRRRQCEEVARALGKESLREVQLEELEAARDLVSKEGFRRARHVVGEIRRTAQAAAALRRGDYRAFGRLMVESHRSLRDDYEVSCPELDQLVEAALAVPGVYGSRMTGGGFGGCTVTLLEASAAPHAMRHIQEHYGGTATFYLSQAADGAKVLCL
Sequence of Thyrotropin-releasing hormone receptor (Homo sapiens) (P34981 whole entry, looked up): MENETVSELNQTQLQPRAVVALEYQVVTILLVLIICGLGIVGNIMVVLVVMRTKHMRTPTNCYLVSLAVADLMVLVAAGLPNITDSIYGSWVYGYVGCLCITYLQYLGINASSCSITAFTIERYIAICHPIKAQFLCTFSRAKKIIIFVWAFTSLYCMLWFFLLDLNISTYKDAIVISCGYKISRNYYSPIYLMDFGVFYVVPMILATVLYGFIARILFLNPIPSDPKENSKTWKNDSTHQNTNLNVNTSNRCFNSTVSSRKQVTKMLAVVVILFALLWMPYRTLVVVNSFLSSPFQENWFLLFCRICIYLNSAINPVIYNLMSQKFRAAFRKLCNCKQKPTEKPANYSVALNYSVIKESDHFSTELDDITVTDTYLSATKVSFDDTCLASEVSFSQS

CSc1nc(N)c2ncn([C@@H]3O[C@H](COP(=O)(O)OP(=O)(O)O)[C@H](O)[C@H]3O)c2n1
outcome [1]: inactive | Potency [2]: inactive | Potency [3]: inactive | Potency [4]: inactive | Potency [5]: inactive | Potency [6]: inactive | Potency [7]: inactive | outcome [8]: inactive | Potency [9]: inactive | outcome [10]: inactive | Potency [11]: inactive | Potency [12]: inactive | Potency [13]: inactive | outcome [14]: inactive | outcome [15]: inactive | activation [16]: 17.3% | outcome [17]: inactive | Potency [18]: inactive

Nc1nc2c(nc(Br)n2C2O[C@H]3COP(=O)(O)O[C@@H]3C2O)c(=O)[nH]1 (some centres not stated)
outcome [1]: inactive | Potency [2]: inactive | Potency [3]: inactive | outcome [19]: inactive | Potency [4]: 10 µM (active) | Potency [6]: 7.94 µM (active) | outcome [8]: inactive | Potency [9]: inactive | outcome [10]: inactive | Potency [12]: 10.4 µM (active) | Potency [13]: inactive | outcome [14]: inactive | outcome [15]: inactive | activation [16]: 0.812% | outcome [17]: inactive

CN1C[C@H](C(=O)N[C@]2(C)O[C@@]3(O)C4CCCN4C(=O)[C@H](Cc4ccccc4)N3C2=O)C[C@@H]2c3cccc4[nH]cc(c34)C[C@H]21 (some centres not stated)
outcome [1]: inactive | Potency [2]: inactive | Potency [3]: inactive | outcome [8]: inactive | Potency [9]: inactive | Potency [11]: 2.94 µM (active) | Potency [12]: 2.33 µM (active) | outcome [14]: inactive | outcome [15]: inactive | activation [16]: 0.625% | outcome [17]: inactive | Potency [18]: 11.2 µM (active)

CCSC(N)=Nc1ccc(C(F)(F)F)cc1
outcome [1]: inactive | Potency [2]: inactive | Potency [3]: inactive | outcome [19]: inactive | Potency [4]: inactive | Potency [5]: inactive | Potency [6]: inactive | Potency [7]: inactive | Potency [9]: inactive | outcome [10]: inactive | Potency [11]: inactive | Potency [12]: inactive | Potency [13]: inactive | outcome [14]: inactive | outcome [15]: inactive | activation [16]: -5.5% | outcome [17]: inactive | Potency [18]: inactive

CC(C)CN(C)c1nc(N)c(C(=O)N=C(N)N)nc1Cl
outcome [1]: inactive | Potency [2]: inactive | Potency [3]: inactive | Potency [4]: 3.98 µM (active) | Potency [5]: 7.08 µM (active) | Potency [7]: 8.91 µM (active) | Potency [9]: inactive | Potency [11]: 8.28 µM (active) | Potency [12]: 10.4 µM (active) | Potency [13]: 44.7 µM (active) | outcome [15]: inactive | activation [16]: 0.812% | outcome [17]: inactive | Potency [18]: 2 µM (active)

COc1cc2c(cc1OC)C(c1ccccc1)CN(C)CC2 (configuration not stated)
outcome [1]: inactive | Potency [2]: inactive | Potency [3]: inactive | outcome [19]: inactive | Potency [4]: 14.1 µM (active) | outcome [8]: inactive | Potency [9]: inactive | outcome [10]: inactive | Potency [11]: inactive | Potency [12]: inactive | Potency [13]: inactive | outcome [14]: inactive | outcome [15]: inactive | activation [16]: 1.81% | outcome [17]: inactive

C[C@H]1CC2[C@@H]3CCC4=CC(=O)C=C[C@]4(C)[C@@]3(Cl)[C@@H](O)C[C@]2(C)[C@@]1(O)C(=O)CO (some centres not stated)
outcome [1]: inactive | Potency [2]: inactive | Potency [3]: inactive | outcome [19]: inactive | Potency [4]: inactive | Potency [5]: inactive | Potency [6]: inactive | outcome [8]: inactive | Potency [9]: inactive | outcome [10]: inactive | Potency [11]: inactive | Potency [12]: inactive | Potency [13]: inactive | outcome [14]: inactive | outcome [15]: inactive | activation [16]: 0.25% | outcome [17]: inactive | Potency [18]: inactive

NCCCCNS(=O)(=O)c1cccc2c(Cl)cccc12
outcome [1]: inactive | Potency [2]: inactive | Potency [3]: inactive | outcome [19]: inactive | Potency [4]: 8.91 µM (active) | Potency [5]: 10 µM (active) | Potency [7]: 12.6 µM (active) | outcome [8]: inactive | Potency [9]: inactive | Potency [12]: 14.7 µM (active) | Potency [13]: inactive | outcome [15]: inactive | activation [16]: 0.5% | outcome [17]: inactive | Potency [18]: 4.47 µM (active)

CNC(=O)[C@H]1O[C@@H](n2cnc3c(NCc4ccc(N)cc4)ncnc32)[C@H](O)[C@H]1O
outcome [1]: inactive | Potency [2]: inactive | Potency [3]: inactive | Potency [4]: inactive | Potency [5]: inactive | Potency [6]: inactive | Potency [7]: inactive | outcome [8]: inactive | Potency [9]: inactive | outcome [10]: inactive | Potency [11]: inactive | Potency [12]: inactive | Potency [13]: inactive | outcome [14]: inactive | outcome [15]: inactive | activation [16]: -0.312% | outcome [17]: inactive | Potency [18]: inactive

Nc1ncnc2c1nc(Sc1ccc(Cl)cc1)n2[C@H]1O[C@@H]2COP(=O)(O)O[C@H]2[C@@H]1O
outcome [1]: inactive | Potency [2]: inactive | Potency [3]: inactive | outcome [19]: inactive | Potency [7]: 10 µM (active) | outcome [8]: inactive | Potency [9]: inactive | outcome [10]: inactive | Potency [11]: inactive | Potency [12]: inactive | Potency [13]: inactive | outcome [14]: inactive | outcome [15]: inactive | activation [16]: 1.31% | outcome [17]: inactive | Potency [18]: inactive

NC(=S)NCCCC(N)C(=O)O (configuration not stated)
outcome [1]: inactive | Potency [2]: inactive | Potency [3]: inactive | outcome [19]: inactive | Potency [4]: inactive | Potency [5]: inactive | Potency [6]: inactive | Potency [7]: inactive | outcome [8]: inactive | Potency [9]: inactive | outcome [10]: inactive | Potency [11]: inactive | Potency [12]: inactive | Potency [13]: 20 µM (active) | outcome [14]: inactive | outcome [15]: inactive | activation [16]: -0.25% | outcome [17]: inactive
